Data on 40 compounds can be found in PubChem BioAssay.

SMILES strings stand for the structures. The source made the active and inactive calls. Unless noted, no stated cut-off is given here; in the data, active means inhibition above about 33%; inactive means the rest.

Broadly, the inhibition is the relative decrease from the control value, in per cent.

In one assay the target is Steroidogenic factor 1 (Homo sapiens) (UniProt Q13285). In words: inverse agonism at SF1 nuclear receptor – cell-based, luminescence, high throughput, counter-screen for LRH-1 inverse agonist project (AID 651614; in the data active means inhibition above about 44%;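 further: cells cotransfected with StAR promoter reporter and SF1 expression vector; 0% = vehicle on cells with receptor and 100% = vehicle on cells lacking receptor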). The note with it: cell-based SF1 luciferase reporter, at 3.6 µM, active compounds read high. On the technique in general: Counterscreens check selectivity or assay interference.
Sequence of Steroidogenic factor 1 (Homo sapiens) (Q13285 whole entry, looked up): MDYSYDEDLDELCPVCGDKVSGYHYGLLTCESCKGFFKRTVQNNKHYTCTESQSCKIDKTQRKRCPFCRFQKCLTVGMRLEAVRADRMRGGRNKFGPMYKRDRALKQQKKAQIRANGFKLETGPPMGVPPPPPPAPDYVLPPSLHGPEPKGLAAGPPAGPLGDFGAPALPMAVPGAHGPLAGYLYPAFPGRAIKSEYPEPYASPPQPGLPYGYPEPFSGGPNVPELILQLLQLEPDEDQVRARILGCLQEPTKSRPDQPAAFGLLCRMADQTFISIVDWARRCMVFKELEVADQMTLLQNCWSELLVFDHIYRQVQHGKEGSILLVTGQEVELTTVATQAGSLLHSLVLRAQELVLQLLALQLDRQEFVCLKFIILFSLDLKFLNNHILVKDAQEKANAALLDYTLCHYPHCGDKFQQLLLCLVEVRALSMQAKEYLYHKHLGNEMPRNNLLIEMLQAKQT
As to `COc1ccccc1-n1c(SCC(=O)Nc2ccc(F)cc2)nc2c(c1=O)SCC2`, the inhibition is 55.9% (active).
Still for that read-out and setting: the value for `Cc1cc(Cl)ccc1NC(=O)CN1C(=O)C(=O)N(C2CCCC2)C1=O` was 43.8% (active); that for `Cc1cc(OCC(=O)NC2CC2)c2c(C)c(C)c(=O)oc2c1` was 53.2% (active); that for `COc1cc(F)c(C2=CC(=O)CC(C)(C)C2)cc1F` was 34.5% (inactive).
The same measure, in the same setting: as for `CCn1c(=S)sc2c(=O)n(CC(=O)Nc3ccc(Cl)cc3)c(C)nc21`, the figure is 46.7% (active).
The same measure, in the same setting: as for `CCCCNc1cc(C)nc(NCc2ccccc2)n1`, the figure is 68.8% (active); as for `O=C(c1ccccc1)N1CCN(c2ccc([N+](=O)[O-])c(N3CCOCC3)c2)CC1`, 34.7% (inactive); as for `COc1ccc(C2=NS(=O)(=O)N(C)C(C(=O)N3CCc4ccccc4C3)=C2)cc1OC`, 46.2% (active).
Take `Cc1cc(C)nc(N/N=C/c2ccc([N+](=O)[O-])o2)n1`: the inhibition was 42.5% (inactive).
On the same count and under the same terms, the value for `CCCc1cc(=O)oc2cc3oc(C)c(C)c3cc12` was 50.5% (active); that for `CC[n+]1c(/C=C/c2ccc(N(C)C)cc2)ccc2ccccc21` was 86.6% (active).
`Cc1ccc(S(=O)(=O)N2CCc3ccccc3CC2)cc1`: the inhibition was 56.7% (active).
On the same count and under the same terms, as for `Cc1nc2ccc(NS(=O)(=O)c3ccc4c(c3)OCCO4)cc2s1`, the figure is 57.4% (active); as for `CC(C)NC(=O)N1Cc2cc(C(=O)NC3CCCC3)nc(-c3cccc(-c4cccnc4)c3)c2[C@@H]1CCO`, 42.1% (inactive).
Still for that read-out and setting: as for `CCOc1ccc(CCNC(=O)COC(=O)c2c(C)nn(-c3ccccc3)c2C)cc1OCC`, the figure is 28.1% (inactive).
Still for that read-out and setting: as for `Cc1ccc(SCc2ccc(C(=O)NCc3ccncc3)cc2)cc1`, the figure is 53.1% (active); as for `CCC(C)Nc1nc(-c2cccc(OC)c2O)nc2ccccc12` (stereo not given), 46.3% (active); as for `CCN(Cc1ccccc1)c1ccc(/C=N/NC(=O)c2cccc(S(=O)(=O)N3CCOCC3)c2)cc1`, 62.3% (active).
As to `Cc1c(C(=O)NC(C)c2ccncc2)oc2ccccc12` (stereo not given), the inhibition is 42.9% (active).
Still for that read-out and setting: the value for `CCOc1ccc(NC(=O)Cn2cc(C(=O)C3CC3)c3ccccc32)cc1` was 37.5% (inactive).
Same read-out and setting: the value for `CC1CC(=Cc2ccc(N)cc2)C(=O)O1` (stereo not given) was 47.7% (active); that for `Cc1cc(C)c2sc(NC(=O)c3ccc([N+](=O)[O-])o3)nc2c1` was 53.5% (active); that for `COc1ccc(C2(C)NC(=O)N(CC(=O)NCCC3=CCCCC3)C2=O)cc1OC` (stereo not given) was 38.1% (inactive).
On the same count and under the same terms, as for `COc1ccc(NC(=O)COC(=O)CNC(=O)c2cc(OC)c(OC)c(OC)c2)cc1`, the figure is 50.5% (active).
For the compound `COc1ccc(CCNC(=O)COC(=O)C23CC4CC(CC(Br)(C4)C2)C3)cc1`, the inhibition is 53.9% (active).

Tested on in the next assay: not listed separately
Kind of assay: compounds suppressing VP16-driven luciferase signal – cell-based, luminescence, high throughput, counter-screen for LRH-1 inverse agonist project (AID 651615). The note with it: Gal4-VP16 luciferase reporter cells, at 3.6 µM, active compounds read high.
Regarding `Cc1[nH][nH]c(=O)c1N=Nc1ccc(S(N)(=O)=O)cc1`, the inhibition is 6.39% (inactive).
In the case of `O=C(Nc1ccc(Cl)cn1)c1ccc([N+](=O)[O-])o1`, the inhibition is -20.8% (inactive).
The same measure, in the same setting: as for `COc1ccc(-c2sc(C(=O)c3ccc(Cl)cc3Cl)cc2CC(=O)O)cc1`, the figure is -5.16% (inactive); as for `CCOc1ccc(NC(=O)CN2CCN(C3c4ccccc4-c4ccccc43)CC2)cc1`, -0.77% (inactive).
Same read-out and setting: the value for `Cc1ccc[n+](CC(=O)Nc2ccc([N+](=O)[O-])cc2)c1` was -13.3% (inactive); that for `COc1ccc(/C=N/NC(=O)c2ccc(NC(=O)c3cccc([N+](=O)[O-])c3)cc2)c(OC)c1` was 2.35% (inactive).
Same read-out and setting: as for `COc1ccc(C2=Nn3c(nnc3-c3ccccc3OC)SC2)cc1OC`, the figure is 11.1% (inactive); as for `CC(=O)N1CCN(c2ccc(NC(=O)c3cccc([N+](=O)[O-])c3)cc2)CC1`, -19.9% (inactive).
Consider `CC(=O)c1ccc(NC(=O)C(C)O/N=C(\N)c2ccccc2)cc1` (stereo not given), for which the inhibition was -7.19% (inactive).
For the compound `COc1cc2c(cc1OC)C(C1C(=O)CC(C)CC1=O)N(C(=O)CCl)CC2` (stereo not given), the inhibition was -19.1% (inactive).
The same measure, in the same setting: the value for `C/C(=N\N1CCN(c2ccc(Cl)cc2)CC1)c1cccc([N+](=O)[O-])c1` was 8.61% (inactive).
On the same count and under the same terms, as for `COc1ccc(NC(=O)Cn2c(C)cc(=O)c3ccccc32)cc1`, the figure is 35.1% (active); as for `O=C(Cc1ccccc1)N/N=C/c1ccc([N+](=O)[O-])s1`, -9.91% (inactive).
Consider `COc1ccc(OC)c(-n2c(-c3ccc(S(C)(=O)=O)cc3)cc(C=O)c2C)c1`, for which the inhibition was -41.9% (inactive).
The same measure, in the same setting: as for `COc1ccccc1OCc1nnc(SCC(=O)Nc2ccc(N3CCOCC3)cc2)n1C`, the figure is -11.3% (inactive).
Still for that read-out and setting: the value for `COc1ccccc1-n1c(SCC(=O)Nc2ccc(F)cc2)nc2c(c1=O)SCC2` was -9% (inactive); that for `Cc1cc(Cl)ccc1NC(=O)CN1C(=O)C(=O)N(C2CCCC2)C1=O` was 1.38% (inactive).
Same read-out and setting: the value for `Cc1cc(OCC(=O)NC2CC2)c2c(C)c(C)c(=O)oc2c1` was -21.9% (inactive); that for `COc1cc(F)c(C2=CC(=O)CC(C)(C)C2)cc1F` was -13.9% (inactive).
For the compound `CCn1c(=S)sc2c(=O)n(CC(=O)Nc3ccc(Cl)cc3)c(C)nc21`, the inhibition is 19.1% (inactive).
Regarding `CCCCNc1cc(C)nc(NCc2ccccc2)n1`, the inhibition was 50.8% (active).
For the compound `O=C(c1ccccc1)N1CCN(c2ccc([N+](=O)[O-])c(N3CCOCC3)c2)CC1`, the inhibition was 3.81% (inactive).
The same measure, in the same setting: as for `COc1ccc(C2=NS(=O)(=O)N(C)C(C(=O)N3CCc4ccccc4C3)=C2)cc1OC`, the figure is 24.2% (inactive); as for `Cc1cc(C)nc(N/N=C/c2ccc([N+](=O)[O-])o2)n1`, -4.48% (inactive).
For the compound `CCCc1cc(=O)oc2cc3oc(C)c(C)c3cc12`, the inhibition is -5.27% (inactive).
On the same count and under the same terms, as for `CC[n+]1c(/C=C/c2ccc(N(C)C)cc2)ccc2ccccc21`, the figure is 85% (active).
The same measure, in the same setting: as for `Cc1ccc(S(=O)(=O)N2CCc3ccccc3CC2)cc1`, the figure is 53.9% (active); as for `Cc1nc2ccc(NS(=O)(=O)c3ccc4c(c3)OCCO4)cc2s1`, 52.6% (active).
Same read-out and setting: the value for `CC(C)NC(=O)N1Cc2cc(C(=O)NC3CCCC3)nc(-c3cccc(-c4cccnc4)c3)c2[C@@H]1CCO` was 5.54% (inactive); that for `CCOc1ccc(CCNC(=O)COC(=O)c2c(C)nn(-c3ccccc3)c2C)cc1OCC` was 2.25% (inactive); that for `Cc1ccc(SCc2ccc(C(=O)NCc3ccncc3)cc2)cc1` was -0.6% (inactive).
With `CCC(C)Nc1nc(-c2cccc(OC)c2O)nc2ccccc12` (stereo not given), the inhibition was -7% (inactive).
On the same count and under the same terms, as for `CCN(Cc1ccccc1)c1ccc(/C=N/NC(=O)c2cccc(S(=O)(=O)N3CCOCC3)c2)cc1`, the figure is 28% (inactive); as for `Cc1c(C(=O)NC(C)c2ccncc2)oc2ccccc12` (stereo not given), -7.87% (inactive); as for `CCOc1ccc(NC(=O)Cn2cc(C(=O)C3CC3)c3ccccc32)cc1`, -14.7% (inactive).
Take `CC1CC(=Cc2ccc(N)cc2)C(=O)O1` (stereo not given): the inhibition was -23.5% (inactive).
The same measure, in the same setting: the value for `Cc1cc(C)c2sc(NC(=O)c3ccc([N+](=O)[O-])o3)nc2c1` was -7.08% (inactive).
On to `COc1ccc(C2(C)NC(=O)N(CC(=O)NCCC3=CCCCC3)C2=O)cc1OC` (stereo not given), for which the inhibition was 0.38% (inactive).
On the same count and under the same terms, the value for `COc1ccc(NC(=O)COC(=O)CNC(=O)c2cc(OC)c(OC)c(OC)c2)cc1` was -7.21% (inactive).
Still for that read-out and setting: the value for `COc1ccc(CCNC(=O)COC(=O)C23CC4CC(CC(Br)(C4)C2)C3)cc1` was 4.71% (inactive).
